# Assay outcomes deposited in PubChem by Broad Institute.
# Only some compounds are listed: those with a hit (about 2.4% of all), similar ones and a draw of the others.
# C diff growth = blocks growth of Clostridium difficile. Clostridium difficile clinical isolate growth, OD600, 24 h; stronger effect = lower value. growth activity, negative = inhibition, % at 16 µg/mL (by protocol). 86,000 compounds, 0.25% hits. AID 1259249;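 active = mean growth activity at or below -80% and every replicate also at or below -80%; inconclusive = mean at or below -80% but some replicate above -80%; inactive = mean growth activity above -80%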
# Pf Dd2 growth = inhibitors of Plasmodium falciparum Dd2 growth. activity change, % at 10 µM. P. falciparum Dd2 growth, SYBR Green, 72 h; stronger effect = lower value. AID 1159554. 94,000 compounds, 2.3% hits; in the data active = activity change below about -80%; inconclusive = no clear call, values can overlap the other calls
# A number is an active result; n = inactive; u = inconclusive; x = no result given; ! = not confirmed by another sample.
SMILES,C diff growth,Pf Dd2 growth
C[C@@H]1CN([C@H](C)CO)C(=O)c2ccccc2-c2ccccc2CO[C@@H]1CN(C)Cc1ccccc1,x,n
O=C1CN(S(=O)(=O)Cc2ccccc2)C[C@H]2[C@H](c3ccc(C#Cc4cccc(F)c4)cc3)[C@H](CO)N12,n,n
C[C@H](CO)N1C[C@H](C)[C@@H](CN(C)C(=O)NC2CCCC2)Oc2ncc(Br)cc2C1=O,n,n
COc1ccc2c3c([nH]c2c1)[C@@H](CO)N(Cc1ccccc1F)CC31CCN(C(=O)C2CCOCC2)CC1,n,-91
Cc1ccc(S(=O)(=O)N(C)C[C@H]2OCCCC[C@@H](C)Oc3ccc(NC(=O)Nc4ccccc4)cc3C(=O)N([C@@H](C)CO)C[C@@H]2C)cc1,n,-83
CC(C)NC(=O)Nc1cccc2c1O[C@H](CN(C)C(=O)Nc1ccc3c(c1)OCO3)[C@H](C)CN([C@@H](C)CO)C2=O,x,-83
Cc1noc(C)c1NC(=O)Nc1ccc2c(c1)C(=O)N([C@@H](C)CO)C[C@@H](C)[C@H](CN(C)Cc1ccc(Oc3ccccc3)cc1)O2,n,n
Cc1noc(C)c1S(=O)(=O)Nc1ccc2c(c1)C(=O)N([C@@H](C)CO)C[C@@H](C)[C@H](CN(C)S(=O)(=O)c1ccc(F)cc1)O2,n,-85
COc1ccc(-c2ccc(C3[C@@H]4CN(Cc5cc(OC)cc(OC)c5)C[C@H]3N4)cc2)cc1 (some centres not stated),-101!,-88!
O=C(C[C@H]1C[C@@H]2c3cc(NS(=O)(=O)c4ccc(F)cc4)ccc3O[C@@H]2[C@@H](CO)O1)N1CCOCC1,n,n
C[C@@H]1CN([C@H](C)CO)C(=O)c2ccccc2-c2ccccc2CO[C@@H]1CN(C)Cc1ccc(-c2ccccc2)cc1,n,-83
C[C@H]1CN([C@@H](C)CO)C(=O)c2cccc(NC(=O)CCCCCC(=O)Nc3ccccc3N)c2O[C@@H]1CN(C)C(=O)Nc1ccccc1,n,n
COc1ccc(NC(=O)Nc2ccc3c(c2)C(=O)N([C@@H](C)CO)C[C@@H](C)[C@@H](CN(C)Cc2ccc4c(c2)OCO4)OCCCC[C@H](C)O3)cc1,n,n
O=C(c1ccc(F)cc1)N1CC(=O)N2[C@H](C1)[C@@H](c1ccc(-c3cccnc3)cc1)[C@@H]2CO,n,-89.2
C[C@@H]1CCCCO[C@@H](CN(C)Cc2ccccc2)[C@H](C)CN([C@@H](C)CO)C(=O)c2cc(NC(=O)Nc3ccc4c(c3)OCO4)ccc2O1,n,n
C[C@@H]1CN([C@H](C)CO)S(=O)(=O)c2ccc(-c3ccc(C(=O)N(C)C)cc3)cc2O[C@H]1CN(C)C(=O)C1CC1,x,n
COc1ccccc1NC(=O)Nc1ccc2c(c1)OC[C@@H](C)N(Cc1ccccc1C(=O)O)C[C@@H](C)[C@H](OC)CN(C)C2=O,x,n
C[C@@H]1CN([C@H](C)CO)C(=O)c2cc(NS(=O)(=O)c3cn(C)cn3)ccc2O[C@@H](C)CCCCO[C@@H]1CN(C)Cc1ccncc1,n,n
Cc1ccc(S(=O)(=O)N2C[C@@H]3N[C@H](C2)C3c2ccc(/C=C/c3ccccc3)cc2)cc1 (some centres not stated),-95!,n
CO[C@@H]1CN(C)C(=O)c2cc(NC(=O)c3nc4ccccc4s3)ccc2OC[C@H](C)NC[C@H]1C,x,-84.5
C[C@H]1CN([C@@H](C)CO)C(=O)Cc2cc(NC(=O)Nc3ccc4c(c3)OCO4)ccc2O[C@@H]1CN(C)C(=O)Nc1cccc2ccccc12,n,n
C[C@H](CO)N1C[C@H](C)[C@@H](CN(C)C(=O)c2ccc3c(c2)OCO3)Oc2cc(/C=C/c3ccccc3)ccc2S1(=O)=O,n,n
C[C@@H]1CCCCO[C@@H](CN(C)CC2CCCCC2)[C@@H](C)CN([C@@H](C)CO)C(=O)c2cc(NC(=O)CCC(F)(F)F)ccc2O1,n,n
C[C@H]1CN([C@@H](C)CO)C(=O)c2cccc(NS(=O)(=O)c3ccc(F)cc3)c2O[C@H]1CN(C)Cc1ccc(C(=O)Nc2ccccc2N)cc1,n,-88.5
N#C[C@@H]1[C@@H](c2ccccc2)[C@@H](CO)N1C(=O)c1ccc2c(c1)OCO2,n,n
SMILES,C diff growth,Pf Dd2 growth
COc1ccc2c3c([nH]c2c1)[C@H](CO)N(C(=O)Nc1ccc(F)cc1)CC31CCN(S(=O)(=O)c2ccccc2)CC1,n,-88
C[C@@H]1CN([C@H](C)CO)C(=O)c2cccc(NC(=O)C3CCOCC3)c2O[C@H]1CN(C)Cc1ccc(-c2ccccc2)cc1,n,-84
C[C@H]1CN([C@@H](C)CO)C(=O)c2cccc(NC(=O)c3ccc(-c4nccs4)cc3)c2O[C@@H]1CN(C)Cc1ccc(-c2ccccc2)cc1,n,-84
CCCNC(=O)N1CC2(CN(C(=O)C3CC3)C2)c2c([nH]c3cc(OC)ccc23)[C@@H]1CO,n,n
CCCN1C[C@H](C)[C@@H](OC)CN(C)C(=O)c2ccc(NC(=O)Nc3cccc(F)c3)cc2OC[C@H]1C,x,n
C[C@H](CO)N1C[C@H](C)[C@H](CN(C)Cc2cccc(C(F)(F)F)c2)OCc2ccccc2-c2c(n(C)c3ccccc23)C1=O,n,-82.9
O=C(N[C@@H]1CC[C@H](CC(=O)N2CCCCC2)O[C@H]1CO)c1ccc2c(c1)OCO2,n,n
CCCC(=O)Nc1ccc2c(c1)OC[C@H](C)N(Cc1cccc(F)c1)C[C@H](C)[C@H](OC)CN(C)C2=O,x,n
C[C@@H]1CN([C@H](C)CO)C(=O)c2cc(C#Cc3ccccn3)cnc2O[C@@H]1CN(C)Cc1ccncc1,n,n
C[C@@H]1CN([C@H](C)CO)C(=O)c2ccccc2-c2ccccc2CO[C@@H]1CN(C)Cc1ccccc1C(F)(F)F,n,-93
CC(C)C#Cc1cnc2c(c1)C(=O)N([C@@H](C)CO)C[C@@H](C)[C@H](CN(C)C(=O)Cc1ccccn1)O2,n,n
O=C(NC1Cc2ccccc2C1)[C@H]1[C@H](CO)[C@H]2Cn3c(ccc(C4=CCCCC4)c3=O)[C@@H]1N2CC1CC1,n,n
CCCC(=O)Nc1ccc2c(c1)C(=O)N(C)C[C@@H](OC)[C@H](C)CN(Cc1cc(F)ccc1F)[C@H](C)CO2,x,n
CCC(=O)N1[C@H](CO)[C@H](c2ccc(-c3cccc(F)c3)cc2)[C@H]1CNC(C)=O,n,n
CCNC(=O)Nc1ccc2c(c1)C(=O)N(C)[C@@H]1CC[C@@H](CC(=O)NCc3cccc(F)c3)O[C@@H]1CO2,n,n
COc1ccc(NC(=O)Nc2ccc3c(c2)C(=O)N([C@@H](C)CO)C[C@H](C)[C@@H](CN(C)S(=O)(=O)c2ccc(C)cc2)OCCCC[C@H](C)O3)cc1,x,n
